Consider five compounds from PubChem BioAssay.

The nature of assay [1]: yeast TOR pathway RPL19A-GFP modulators, primary screen, cell-based, S. cerevisiae, multiplex flow cytometry (AID 1862; in the data active = percent of DMSO control GFP below about 86%;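 also: lower values mimic rapamycin by blocking the RPL19A rise seen in DMSO cells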). The settings on record: S. cerevisiae RPL19A-GFP strain, flow cytometry fluorescence, 3 h; at 10 µM; stronger effect = lower value.
A short description of assay [2]: modulators of MEP2-GFP levels in yeast, primary screen, S. cerevisiae, multiplex flow cytometry (AID 1867;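 active = GFP response, as percent of the DMSO control, above the screen-wide mean plus 3 SD, about 139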;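 also: median GFP channel fluorescence of barcode-gated MEP2-GFP cells measured by flow cytometry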). The settings on record: S. cerevisiae MEP2-GFP strain, 3 h, at 10 µM, stronger effect = higher value, 100% means same as DMSO wells. For orientation: In flow cytometry, cells or beads pass a laser one at a time.
Assay [3] can be described thus: modulators of CIT2-GFP expression in yeast, primary screen, S. cerevisiae, GFP fusion, multiplex flow cytometry (AID 1870).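 Also: barcoded CIT2-GFP strain pooled with four other GFP strains with rapamycin as positive control; median GFP fluorescence per well over plate mean of DMSO wells so 100% = DMSO.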 The settings on record: 3 h, at 10 µM, stronger effect = higher value.
Assay [4] in a line: modulators of LAP4-GFP expression in yeast, primary screen, S. cerevisiae, multiplex flow cytometry (AID 1873;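 active = GFP signal, as percent of the solvent control, above the screen mean plus 3 SD, about 149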). The settings on record: 3 h, at 10 µM, stronger effect = higher value.
The nature of assay [5]: modulators of AGP1-GFP expression in yeast TOR pathway, primary screen, cell-based, multiplex flow cytometry, S. cerevisiae (AID 1887;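 active = GFP signal above the screen-wide mean plus 3 SD, that is over about 124.5% of the solvent control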;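 also: AGP1-GFP fusion strain of S. cerevisiae within a five-strain barcoded multiplex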). The settings on record: 3 h, at 10 µM, stronger effect = higher value.
A short description of assay [6]: inhibitors of CD8+ T cell-vesicle binding, pilot screen, LFA-1/ICAM-1 modulator project, MLPCN validation set, flow cytometry (AID 2523;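 active = response below a set limit, under 55% cells CD8-positive and vesicle-bound, and CD8 cells' 90th-percentile brightness under 279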;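 as to vesicle binding response: mean PE anti-B7-1 fluorescence of CD8+ cells relative to row control; 100% = QL9-loaded vesicles with DMSO vehicle in the same plate row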). The settings on record: 2C mouse CD8+ T cells, at 7 µM, stronger effect = lower value; double positive events: measured here: CD8+/vesicle+ event percentage.
The target in assay [7] is Integrin beta-1 (Homo sapiens) + Integrin alpha-4 (Homo sapiens) (UniProt P13612+P05556). The assay can be described thus: inhibition of HUTS-21 binding to VLA-4, pilot screen, VLA-4 allosteric modulator project, U937 cells, HUTS-21 mAb, flow cytometry, validation set (AID 2674;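 active = inhibition above 50%, about 3 SD of the validation set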;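 also: antibody binding induced by the VLA-4 ligand LDV present at three times its Kd; 0% = LDV ligand with antibody and no compound and 100% = antibody without LDV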). The settings on record: HUTS-21 LIBS mAb binding, at 6.7 µM, stronger effect = higher value, binding induced by LDV ligand.
Integrin beta-1 (Homo sapiens) + Integrin alpha-4 (Homo sapiens), sequence (P05556 whole entry, looked up): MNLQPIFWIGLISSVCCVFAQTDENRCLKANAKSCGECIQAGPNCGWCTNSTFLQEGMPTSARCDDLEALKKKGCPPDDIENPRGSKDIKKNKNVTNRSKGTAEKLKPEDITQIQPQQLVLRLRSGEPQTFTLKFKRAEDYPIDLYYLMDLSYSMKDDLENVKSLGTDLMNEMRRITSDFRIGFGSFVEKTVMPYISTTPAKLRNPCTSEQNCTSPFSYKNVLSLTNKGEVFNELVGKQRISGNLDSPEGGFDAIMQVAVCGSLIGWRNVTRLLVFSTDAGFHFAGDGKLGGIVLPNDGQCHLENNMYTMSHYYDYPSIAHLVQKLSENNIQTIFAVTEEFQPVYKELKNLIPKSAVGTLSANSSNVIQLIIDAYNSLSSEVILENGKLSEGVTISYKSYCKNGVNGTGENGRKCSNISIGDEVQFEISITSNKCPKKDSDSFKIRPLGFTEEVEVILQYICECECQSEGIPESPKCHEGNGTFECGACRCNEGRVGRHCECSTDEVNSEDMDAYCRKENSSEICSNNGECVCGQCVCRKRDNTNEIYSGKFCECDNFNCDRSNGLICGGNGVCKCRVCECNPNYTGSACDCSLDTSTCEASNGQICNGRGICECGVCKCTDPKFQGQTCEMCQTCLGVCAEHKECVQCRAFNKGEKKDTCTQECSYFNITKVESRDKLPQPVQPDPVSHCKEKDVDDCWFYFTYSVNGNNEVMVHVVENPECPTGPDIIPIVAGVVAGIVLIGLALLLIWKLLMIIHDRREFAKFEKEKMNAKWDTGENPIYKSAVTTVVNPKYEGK
Integrin beta-1 (Homo sapiens) + Integrin alpha-4 (Homo sapiens), sequence (P13612 whole entry, looked up): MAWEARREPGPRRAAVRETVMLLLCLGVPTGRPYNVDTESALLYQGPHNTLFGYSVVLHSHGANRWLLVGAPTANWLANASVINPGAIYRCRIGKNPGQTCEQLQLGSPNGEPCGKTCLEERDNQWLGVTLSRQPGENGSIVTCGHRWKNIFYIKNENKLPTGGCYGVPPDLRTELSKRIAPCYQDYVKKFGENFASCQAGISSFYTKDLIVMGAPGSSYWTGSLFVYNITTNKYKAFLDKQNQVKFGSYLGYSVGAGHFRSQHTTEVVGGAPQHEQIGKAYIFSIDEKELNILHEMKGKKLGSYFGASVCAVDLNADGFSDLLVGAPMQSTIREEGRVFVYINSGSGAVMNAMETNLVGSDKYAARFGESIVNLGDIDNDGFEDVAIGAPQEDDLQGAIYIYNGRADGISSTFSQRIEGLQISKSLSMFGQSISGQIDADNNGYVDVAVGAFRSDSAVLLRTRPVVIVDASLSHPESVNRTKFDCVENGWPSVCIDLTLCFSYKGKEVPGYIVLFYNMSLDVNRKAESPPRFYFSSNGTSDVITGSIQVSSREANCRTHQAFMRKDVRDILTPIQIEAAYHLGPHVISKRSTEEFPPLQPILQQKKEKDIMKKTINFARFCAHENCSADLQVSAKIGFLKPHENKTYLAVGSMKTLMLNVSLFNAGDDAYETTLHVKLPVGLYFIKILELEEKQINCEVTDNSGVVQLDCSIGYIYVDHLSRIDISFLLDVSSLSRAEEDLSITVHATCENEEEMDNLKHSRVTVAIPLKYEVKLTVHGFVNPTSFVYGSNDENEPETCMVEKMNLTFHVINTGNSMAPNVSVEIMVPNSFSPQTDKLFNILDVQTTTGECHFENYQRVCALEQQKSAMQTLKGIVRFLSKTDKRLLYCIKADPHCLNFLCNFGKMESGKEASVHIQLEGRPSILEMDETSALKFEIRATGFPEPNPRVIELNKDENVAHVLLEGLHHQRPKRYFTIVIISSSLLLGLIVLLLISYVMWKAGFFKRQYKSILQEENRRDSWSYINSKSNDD

Assay [8] can be described thus: superoxide lowering in aged yeast cells, pilot screen, validation compound set (AID 2706;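 active = superoxide response below 65% of plate, a cut near 3 SD across the whole screen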;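 also: yeast exposed to compound for one week at 30 degrees C before staining; 100% = mean of all compound wells on the same plate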). The settings on record: S. cerevisiae aging, superoxide DHE fluorescence; at 10 µM; stronger effect = lower value.
In assay [9] the target is Beta-adrenergic receptor kinase 1 (Homo sapiens) (UniProt P25098). The assay can be described thus: GRK2 binders displacing RNA aptamer, biochemical, validation, human GRK2, bead flow cytometry (AID 488806;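 active = aptamer binding inhibition above 30%, about 3 SD of noise from non-fluorescent compounds; inactive = inhibition at or below 30%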). The settings on record: bead-bound GRK2, FAM-aptamer displacement, at 10 µM, stronger effect = higher value.
Beta-adrenergic receptor kinase 1 (Homo sapiens), sequence (P25098 whole entry, looked up): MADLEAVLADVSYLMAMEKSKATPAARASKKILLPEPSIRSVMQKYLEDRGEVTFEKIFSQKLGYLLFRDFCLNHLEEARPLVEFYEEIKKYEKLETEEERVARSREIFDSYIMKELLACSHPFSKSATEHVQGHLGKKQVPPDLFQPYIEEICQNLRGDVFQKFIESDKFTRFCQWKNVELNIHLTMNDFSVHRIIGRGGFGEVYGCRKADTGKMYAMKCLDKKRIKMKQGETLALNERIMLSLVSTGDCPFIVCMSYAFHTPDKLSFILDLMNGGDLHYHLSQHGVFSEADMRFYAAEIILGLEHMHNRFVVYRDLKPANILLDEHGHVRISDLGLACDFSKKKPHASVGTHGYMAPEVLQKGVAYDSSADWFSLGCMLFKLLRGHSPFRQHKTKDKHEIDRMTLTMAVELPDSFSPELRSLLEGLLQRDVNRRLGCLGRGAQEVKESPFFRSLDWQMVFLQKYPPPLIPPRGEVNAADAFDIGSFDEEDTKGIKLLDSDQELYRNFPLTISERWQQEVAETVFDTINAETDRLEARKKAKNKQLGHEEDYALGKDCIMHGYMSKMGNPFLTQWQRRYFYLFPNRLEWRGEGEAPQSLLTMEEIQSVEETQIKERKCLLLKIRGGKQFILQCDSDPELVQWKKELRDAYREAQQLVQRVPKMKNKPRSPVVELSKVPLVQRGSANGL
The target of assay [10] is Beta-2 adrenergic receptor (Homo sapiens) (UniProt P07550). The assay can be described thus: beta2AR agonists driving receptor internalization, pilot screen, cell-based, FAP fluorogen, flow cytometry, validation set (AID 504459;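 active = percent response above 42, roughly 3 SD of non-fluorescent test compounds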;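 also: agonist-driven loss of surface beta2AR via internalization measured by FAP dye flow cytometry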). The settings on record: Am2.2-beta2AR cells, FAP surface receptor flow cytometry; at 10 µM; stronger effect = higher value.
Beta-2 adrenergic receptor (Homo sapiens), sequence (P07550 whole entry, looked up): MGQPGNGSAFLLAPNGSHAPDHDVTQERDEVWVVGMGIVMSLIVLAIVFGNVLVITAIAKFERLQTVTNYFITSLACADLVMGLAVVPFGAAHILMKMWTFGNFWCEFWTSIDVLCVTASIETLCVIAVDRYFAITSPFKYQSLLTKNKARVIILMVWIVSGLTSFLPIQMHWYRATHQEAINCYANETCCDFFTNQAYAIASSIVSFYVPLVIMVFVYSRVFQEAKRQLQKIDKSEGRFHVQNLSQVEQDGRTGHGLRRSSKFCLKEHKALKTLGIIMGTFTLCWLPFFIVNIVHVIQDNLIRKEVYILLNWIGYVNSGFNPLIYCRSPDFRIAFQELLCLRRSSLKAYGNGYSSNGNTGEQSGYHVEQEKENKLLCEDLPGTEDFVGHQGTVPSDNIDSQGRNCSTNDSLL
Assay [11] concerns the target AP-2 complex subunit beta (Homo sapiens) (UniProt P63010). The assay can be described thus: inhibitors of arrestin peptide binding to AP2, pilot screen, biochemical, validation set, GST-AP2 beads, flow cytometry (AID 504541;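 active = inhibition above 54%, about 3 SD of non-fluorescent compounds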;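 also: AP2 carries R879A mutation and is captured from E. coli lysate; bead-bound FITC arrestin peptide fluorescence measuring arrestin peptide binding to AP2; 0% = DMSO wells and 100% = excess unlabeled arrestin peptide control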). The settings on record: FITC arrestin peptide, at 10 µM, stronger effect = higher value, AP2 beta2 appendage fragment, R879A mutant.
The nature of assay [12]: yeast V-ATPase proton transport modulators, S. cerevisiae, pHLuorin, HTS validation (AID 504600; in the data active = response above about 15%;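 also: plate controls were DMSO for no effect and reference compound for full effect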). The settings on record: S. cerevisiae pHLuorin cytosolic pH, at 10 µM, stronger effect = higher value.
For assay [13], the system named is anti-desmoglein-3 scFv antibody binding to human DSG3. As to the kind of experiment: inhibitors of anti-DSG3 scFv binding to DSG3, pilot screen, biochemical, validation compound set, bead-based, flow cytometry (AID 588368;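 active = binding below the plate cutoff, the plate median minus 3 SD, with a reading above zero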;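 also: signal is the median channel fluorescence of bead-bound GFP antibody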). The settings on record: Protein G beads, DSG3-Fc, scFv-GFP binding, at 10 µM, stronger effect = lower value.
A short description of assay [14]: inhibitors of fungal efflux pumps CDR1, CDR2, MDR1, pilot screen, validation compound set, multiplex, phenotypic (AID 588506;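 active = efflux inhibition above 0.42, the validation set average plus 4 SD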;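 also: Nile Red retained in cells so higher fluorescence means more efflux inhibition; 0 = negative control wells and 1 = enniatin B 25 µM full block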). The settings on record: S. cerevisiae pump-expressing triplex, Nile Red efflux flow cytometry; at 10 µM; stronger effect = higher value; the pumps come from Candida albicans.
In assay [15] the target is ATP-binding cassette sub-family B member 6 (Homo sapiens) (UniProt Q9NP58). As to the kind of experiment: ABCB6 transporter inhibitors, pilot screen, K562-ABCB6 cells, flow cytometry, validation set (AID 588550;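 active = inhibition above the screen-wide mean plus 3 SD, about 51%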;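 also: 0% = DMSO wells and 100% = benzethonium chloride 70 µM positive control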). The settings on record: K562-ABCB6 porphyrin accumulation, 1 h, at 10 µM, stronger effect = higher value.
ATP-binding cassette sub-family B member 6 (Homo sapiens), sequence (Q9NP58 whole entry, looked up): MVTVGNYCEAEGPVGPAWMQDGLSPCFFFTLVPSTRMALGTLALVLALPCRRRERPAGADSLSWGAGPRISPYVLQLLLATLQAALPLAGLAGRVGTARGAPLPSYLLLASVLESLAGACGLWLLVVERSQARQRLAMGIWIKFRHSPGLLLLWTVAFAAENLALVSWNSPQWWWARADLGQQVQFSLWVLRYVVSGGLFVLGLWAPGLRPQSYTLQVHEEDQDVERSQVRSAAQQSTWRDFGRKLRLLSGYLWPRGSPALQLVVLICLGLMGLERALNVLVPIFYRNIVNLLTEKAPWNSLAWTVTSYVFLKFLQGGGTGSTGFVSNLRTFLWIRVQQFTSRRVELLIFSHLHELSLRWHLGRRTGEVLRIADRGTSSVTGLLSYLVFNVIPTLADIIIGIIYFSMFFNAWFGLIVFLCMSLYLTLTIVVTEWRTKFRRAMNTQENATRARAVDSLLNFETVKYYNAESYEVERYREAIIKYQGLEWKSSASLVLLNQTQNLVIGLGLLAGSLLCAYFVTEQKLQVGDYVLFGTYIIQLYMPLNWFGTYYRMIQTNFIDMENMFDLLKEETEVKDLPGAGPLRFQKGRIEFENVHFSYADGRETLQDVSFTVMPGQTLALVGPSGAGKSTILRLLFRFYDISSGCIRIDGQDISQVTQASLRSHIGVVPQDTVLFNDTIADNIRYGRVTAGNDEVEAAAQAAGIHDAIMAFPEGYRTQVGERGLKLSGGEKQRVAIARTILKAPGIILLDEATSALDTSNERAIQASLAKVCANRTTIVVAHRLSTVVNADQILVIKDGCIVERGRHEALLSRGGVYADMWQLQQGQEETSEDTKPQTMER
Assay [16] in a line: promoters of myeloid differentiation in arrested cells, primary screen, cell-based, GFP/MAC1 double positive, flow cytometry, validation set (AID 588685;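 active = differentiation response of at least 50%, scaled between solvent and reference control, from cells with both markers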;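 also: compound exposure lasts four days before antibody staining and flow analysis; 0% = DMSO wells and 100% = 5 µM fulvestrant positive control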). The settings on record: ER-HoxA9 marrow cells, stronger effect = higher value, normalized: vehicle 0, fulvestrant 100.

Inconclusive results are not listed. The source made the active and inactive calls.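 The calls were made as follows, unless noted: active = percent response above a set limit, the screen-wide mean plus 3 SD (cut at about 130% in these data); inactive = the rest.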

AP-2 complex subunit beta (Homo sapiens), sequence (P63010 whole entry, looked up, the tested form may be a part, one chain of several): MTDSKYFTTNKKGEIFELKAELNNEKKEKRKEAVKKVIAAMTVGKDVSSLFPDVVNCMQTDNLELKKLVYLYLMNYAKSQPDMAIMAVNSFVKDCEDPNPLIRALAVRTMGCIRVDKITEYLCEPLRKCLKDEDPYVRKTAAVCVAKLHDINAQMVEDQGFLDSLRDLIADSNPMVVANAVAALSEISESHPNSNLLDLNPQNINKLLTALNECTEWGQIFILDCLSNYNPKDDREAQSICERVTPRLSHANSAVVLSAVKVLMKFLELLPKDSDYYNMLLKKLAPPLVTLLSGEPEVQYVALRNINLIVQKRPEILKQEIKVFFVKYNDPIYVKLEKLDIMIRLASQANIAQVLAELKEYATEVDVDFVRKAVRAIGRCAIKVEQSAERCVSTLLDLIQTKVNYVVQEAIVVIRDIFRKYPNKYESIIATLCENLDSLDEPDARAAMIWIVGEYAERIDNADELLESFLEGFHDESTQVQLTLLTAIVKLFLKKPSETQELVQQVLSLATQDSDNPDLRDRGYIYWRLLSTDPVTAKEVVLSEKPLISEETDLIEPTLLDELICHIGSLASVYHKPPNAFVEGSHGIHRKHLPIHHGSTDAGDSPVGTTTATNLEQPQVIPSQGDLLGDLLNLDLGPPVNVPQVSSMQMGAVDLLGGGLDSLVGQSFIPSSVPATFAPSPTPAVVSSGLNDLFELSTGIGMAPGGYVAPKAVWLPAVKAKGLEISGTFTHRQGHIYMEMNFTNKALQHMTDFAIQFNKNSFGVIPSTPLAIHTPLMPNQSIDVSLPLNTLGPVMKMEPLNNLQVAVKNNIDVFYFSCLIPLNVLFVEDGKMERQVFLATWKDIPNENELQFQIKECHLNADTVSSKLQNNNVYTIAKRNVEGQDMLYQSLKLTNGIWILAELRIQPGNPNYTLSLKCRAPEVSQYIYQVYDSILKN

As to `Cc1cc(=O)oc2cc(OC(C)C(=O)NCC3CCCO3)ccc12` (stereo not given), the percent of DMSO control GFP in [1] was 101% (inactive). In addition, the GFP response vs DMSO in assay [2] was 99.6% (inactive); in assay [4], 106% (inactive). For the same compound, the percent response of DMSO control in [3] was 104% (inactive). Further, the GFP response, % of DMSO in [5] was 102% (inactive). The same compound showed a double positive events in assay [6] of 68.8%. In addition, the vesicle binding response in assay [6] is 554% (inactive). The values for the inhibition in assay [7], in assay [11] and in assay [15] were -14.1% (inactive), -3.92% (inactive) and 5% (inactive), respectively. In addition, the superoxide response (% of plate) in assay [8] was 91.7% (inactive). The aptamer binding inhibition in assay [9] is 3% (inactive). The results for the response in [10] and in [12] were -0.14% (inactive) and 0.04% (inactive), respectively. Also, in assay [13], the binding (% of control) is 96.8% (inactive). The efflux inhibition (fraction of control) in assay [14] is -0.28 (inactive). Moreover, the differentiation response in [16] is -7.2% (inactive).
Take `CSCC[C@H](NC(=O)Nc1ccc(C)cc1C)C(=O)O`: in assay [1], the percent of DMSO control GFP was 99.3% (inactive). In addition, the GFP response vs DMSO in [2] was 103% (inactive); in assay [4], 95.7% (inactive). In addition, in assay [3], the percent response of DMSO control was 99.6% (inactive). Also, in [5], the GFP response, % of DMSO was 96.5% (inactive). Besides, the double positive events in [6] amounted to 56.7%. Moreover, in assay [6], the vesicle binding response is 178% (inactive). The inhibition in [7] is 3.67% (inactive); in assay [11] it was 6.83% (inactive); in [15], 7% (inactive). For the same compound, in assay [8], the superoxide response (% of plate) is 101% (inactive). The aptamer binding inhibition in assay [9] is 6% (inactive). Also, the response was 3.91% (inactive) in assay [10] and -0.26% (inactive) in [12]. In addition, the binding (% of control) in assay [13] is 94.5% (inactive). Moreover, the efflux inhibition (fraction of control) in assay [14] was -0.17 (inactive). Further, in [16], the differentiation response is -7.2% (inactive).
Take `O=C(Cc1ccccc1[N+](=O)[O-])NCCCN1CCOCC1`: in assay [1], the percent of DMSO control GFP is 101% (inactive). The GFP response vs DMSO in assay [2] is 101% (inactive); in assay [4] it was 107% (inactive). In addition, the percent response of DMSO control in assay [3] is 96.4% (inactive). Also, the GFP response, % of DMSO in assay [5] was 107% (inactive). Further, in assay [6], the double positive events was found to be 63.1%. In addition, the vesicle binding response in [6] was 426% (inactive). Also, the inhibition was -4.52% (inactive) in [7], -4.04% (inactive) in assay [11] and 2% (inactive) in [15]. The superoxide response (% of plate) in assay [8] is 113% (inactive). In addition, the aptamer binding inhibition in assay [9] is 1% (inactive). The response was -20% (inactive) in assay [10] and 0.45% (inactive) in assay [12]. In assay [13], the binding (% of control) was 99.9% (inactive). Also, the efflux inhibition (fraction of control) in assay [14] is 0 (inactive). Further, in [16], the differentiation response was -5.97% (inactive).
As to `CN1C(C(=O)Nc2ccccn2)=C(O)c2sccc2S1(=O)=O`, the percent of DMSO control GFP in assay [1] is 102% (inactive). The figures for the GFP response vs DMSO in assay [2] and in assay [4] were 97.7% (inactive) and 93.7% (inactive), respectively. Further, the percent response of DMSO control in assay [3] was 105% (inactive). For the same compound, the GFP response, % of DMSO in [5] is 102% (inactive). The compound further registered a double positive events in assay [6] of 63.2%. Also, in assay [6], the vesicle binding response is 168% (inactive). For the same compound, the inhibition was -2.43% (inactive) in assay [7], 6.73% (inactive) in assay [11] and 9% (inactive) in assay [15]. Further, the superoxide response (% of plate) in assay [8] was 113% (inactive). The aptamer binding inhibition in assay [9] is -6% (inactive). Also, the response is 4.21% (inactive) in assay [10] and 4.48% (inactive) in [12]. In addition, the binding (% of control) in [13] was 96% (inactive). In addition, in assay [14], the efflux inhibition (fraction of control) is 0.035 (inactive). The differentiation response in [16] is 4.2% (inactive).
As to `COc1cc2[nH]c3c(=O)n(CCN4CCOCC4)cnc3c2cc1OC`, the percent of DMSO control GFP in assay [1] is 101% (inactive). Also, the figures for the GFP response vs DMSO in assay [2] and in assay [4] were 96.3% (inactive) and 101% (inactive), respectively. Moreover, the percent response of DMSO control in [3] is 101% (inactive). For the same compound, the GFP response, % of DMSO in assay [5] was 99.4% (inactive). This compound also had a double positive events in [6] of 60.3%. In addition, in assay [6], the vesicle binding response was 172% (inactive). For the same compound, the inhibition in [7] was -7.25% (inactive); in [11], 13.5% (inactive); in assay [15], 5% (inactive). In assay [8], the superoxide response (% of plate) was 98.5% (inactive). Besides, the aptamer binding inhibition in [9] was 3% (inactive). For the same compound, the response in assay [10] is -0.47% (inactive); in assay [12] it was -1.31% (inactive). The binding (% of control) in assay [13] is 102% (inactive). Besides, the efflux inhibition (fraction of control) in assay [14] is -0.17 (inactive). Besides, in assay [16], the differentiation response was 4% (inactive).

What is called inhibition is the change of the read-out against control, counted positive when it falls.
